# The supplement of paper PMC8728848
# This excerpt belongs to a sample that is enriched for the strongest signals.
# B1: Crocus Lectin (Crocus vernus), Q9FVA1 (protein)
# chain: MAKSLVLSSLLLALLLAAPLASLADNNVLLTGDVLHTDNQLSFESAAFVMQGDCNLVLYNEAGGFQSNTHGRGVGCTLRLNNFGQLEIHSANSNTPVWVSLRNGIPVRGDYAAVLGPDQHVTIYGPAIWSTPAPNRHERGATVSNIPRVRNVLFSSQVMSDNAQLATRDYSLVMRDDCNLALTKGSKTNIVWESGTSGRGQHCFMRLGHTGLIEISDDRLNTVWRSNTVGQEGDYVLILQINGQAVVYGPAVWSTASPARGGASAAL
# B2: FBG1 (Homo sapiens), Q9UK22 (protein)
# chain: MDGDGDPESVGQPEEASPEEQPEEASAEEERPEDQQEEEAAAAAAYLDELPEPLLLRVLAALPAAELVQACRLVCLRWKELVDGAPLWLLKCQQEGLVPEGGVEEERDHWQQFYFLSKRRRNLLRNPCGEEDLEGWCDVEHGGDGWRVEELPGDSGVEFTHDESVKKYFASSFEWCRKAQVIDLQAEGYWEELLDTTQPAIVVKDWYSGRSDAGCLYELTVKLLSEHENVLAEFSSGQVAVPQDSDGGGWMEISHTFTDYGPGVRFVRFEHGGQDSVYWKGWFGARVTNSSVWVEP
# B3: DEC205 (Homo sapiens), O60449 (protein)
# chain: MRTGWATPRRPAGLLMLLFWFFDLAEPSGRAANDPFTIVHGNTGKCIKPVYGWIVADDCDETEDKLWKWVSQHRLFHLHSQKCLGLDITKSVNELRMFSCDSSAMLWWKCEHHSLYGAARYRLALKDGHGTAISNASDVWKKGGSEESLCDQPYHEIYTRDGNSYGRPCEFPFLIDGTWHHDCILDEDHSGPWCATTLNYEYDRKWGICLKPENGCEDNWEKNEQFGSCYQFNTQTALSWKEAYVSCQNQGADLLSINSAAELTYLKEKEGIAKIFWIGLNQLYSARGWEWSDHKPLNFLNWDPDRPSAPTIGGSSCARMDAESGLWQSFSCEAQLPYVCRKPLNNTVELTDVWTYSDTRCDAGWLPNNGFCYLLVNESNSWDKAHAKCKAFSSDLISIHSLADVEVVVTKLHNEDIKEEVWIGLKNINIPTLFQWSDGTEVTLTYWDENEPNVPYNKTPNCVSYLGELGQWKVQSCEEKLKYVCKRKGEKLNDASSDKMCPPDEGWKRHGETCYKIYEDEVPFGTNCNLTITSRFEQEYLNDLMKKYDKSLRKYFWTGLRDVDSCGEYNWATVGGRRRAVTFSNWNFLEPASPGGCVAMSTGKSVGKWEVKDCRSFKALSICKKMSGPLGPEEASPKPDDPCPEGWQSFPASLSCYKVFHAERIVRKRNWEEAERFCQALGAHLSSFSHVDEIKEFLHFLTDQFSGQHWLWIGLNKRSPDLQGSWQWSDRTPVSTIIMPNEFQQDYDIRDCAAVKVFHRPWRRGWHFYDDREFIYLRPFACDTKLEWVCQIPKGRTPKTPDWYNPDRAGIHGPPLIIEGSEYWFVADLHLNYEEAVLYCASNHSFLATITSFVGLKAIKNKIANISGDGQKWWIRISEWPIDDHFTYSRYPWHRFPVTFGEECLYMSAKTWLIDLGKPTDCSTKLPFICEKYNVSSLEKYSPDSAAKVQCSEQWIPFQNKCFLKIKPVSLTFSQASDTCHSYGGTLPSVLSQIEQDFITSLLPDMEATLWIGLRWTAYEKINKWTDNRELTYSNFHPLLVSGRLRIPENFFEEESRYHCALILNLQKSPFTGTWNFTSCSERHFVSLCQKYSEVKSRQTLQNASETVKYLNNLYKIIPKTLTWHSAKRECLKSNMQLVSITDPYQQAFLSVQALLHNSSLWIGLFSQDDELNFGWSDGKRLHFSRWAETNGQLEDCVVLDTDGFWKTVDCNDNQPGAICYYSGNETEKEVKPVDSVKCPSPVLNTPWIPFQNCCYNFIITKNRHMATTQDEVHTKCQKLNPKSHILSIRDEKENNFVLEQLLYFNYMASWVMLGITYRNNSLMWFDKTPLSYTHWRAGRPTIKNEKFLAGLSTDGFWDIQTFKVIEEAVYFHQHSILACKIEMVDYKEEHNTTLPQFMPYEDGIYSVIQKKVTWYEALNMCSQSGGHLASVHNQNGQLFLEDIVKRDGFPLWVGLSSHDGSESSFEWSDGSTFDYIPWKGQTSPGNCVLLDPKGTWKHEKCNSVKDGAICYKPTKSKKLSRLTYSSRCPAAKENGSRWIQYKGHCYKSDQALHSFSEAKKLCSKHDHSATIVSIKDEDENKFVSRLMRENNNITMRVWLGLSQHSVDQSWSWLDGSEVTFVKWENKSKSGVGRCSMLIASNETWKKVECEHGFGRVVCKVPLGPDYTAIAIIVATLSILVLMGGLIWFLFQRHRLHLAGFSSVRYAQGVNEDEIMLPSFHD
# Columns and labels:
# Experiment in all cases: glycan array binding signal (z-score within array); higher = stronger binding
# Conditions in all cases: glycan notation: IUPAC condensed, linker removed
# [1] = molecular target: Fuc(a1-2)Gal(b1-3)GalNAc(b1-3)Gal(a1-4)Gal(b1-4)Glc
# Method in brief: (§1)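 Glycan array data were curated from 3228 arrays in the Consortium for Functional Glycomics database and kept only where the protein sequence was available. Glycan names were converted to IUPAC-condensed notation, and columns mapping to the same glycan were averaged. The binding signal is a within-array Z-score, averaged across arrays of the same protein sequence at different concentrations or buffers and across linkers. Negative Z-scores can be read as non-binding.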
# [2] = molecular target: Fuc(a1-2)Gal(b1-4)GlcNAc(b1-3)Gal(b1-4)GlcNAc(b1-3)Gal(b1-4)GlcNAc
# Method in brief: as §1
# [3] = molecular target: Fuc(a1-2)[GalNAc(a1-3)]Gal(b1-4)[Fuc(a1-3)]GlcNAc
# Method in brief: as §1
# [4] = molecular target: Fuc(a1-3)[Gal3S(b1-4)]GlcNAc
# Method in brief: as §1
# Fuc(b1-3)GlcNAc = molecular target: Fuc(b1-3)GlcNAc
# Method in brief: as §1
# Gal(a1-3)Gal = molecular target: Gal(a1-3)Gal
# Method in brief: as §1
# Gal(b1-3)Gal = molecular target: Gal(b1-3)Gal
# Method in brief: as §1
# [5] = molecular target: Gal(b1-4)GalNAc(a1-3)[Fuc(a1-2)]Gal(b1-4)GlcNAc
# Method in brief: as §1
# Gal(b1-4)Glc = molecular target: Gal(b1-4)Glc
# Method in brief: as §1
# Gal(b1-4)Glc6S = molecular target: Gal(b1-4)Glc6S
# Method in brief: as §1
# GlcA(b1-3)Gal = molecular target: GlcA(b1-3)Gal
# Method in brief: as §1
# [6] = molecular target: GlcNAc(a1-6)Gal(b1-4)GlcNAc
# Method in brief: as §1
# [7] = molecular target: GlcNAc(b1-4)GlcNAc(b1-4)GlcNAc
# Method in brief: as §1
# [8] = molecular target: GlcNAc(b1-4)[GlcNAc(b1-6)]GalNAc
# Method in brief: as §1
# GlcNAc(b1-6)GalNAc = molecular target: GlcNAc(b1-6)GalNAc
# Method in brief: as §1
# [9] = molecular target: Man(a1-2)Man(a1-3)[Man(a1-3)[Man(a1-6)]Man(a1-6)]Man(b1-4)GlcNAc(b1-4)GlcNAc
# Method in brief: as §1
# Man(a1-3)[Man(a1-6)]Man = molecular target: Man(a1-3)[Man(a1-6)]Man
# Method in brief: as §1
# [10] = molecular target: Man(a1-3)[Man(a1-6)]Man(a1-6)[Man(a1-3)]Man(b1-4)GlcNAc(b1-4)GlcNAc
# Method in brief: as §1
# [11] = molecular target: Man(a1-3)[Man(a1-6)]Man(b1-4)GlcNAc(b1-4)GlcNAc
# Method in brief: as §1
# [12] = molecular target: Neu5Ac(a2-3)Gal(b1-3)[Neu5Ac(a2-3)Gal(b1-4)]GlcNAc
# Method in brief: as §1
# [13] = molecular target: Neu5Ac(a2-3)Gal(b1-4)[Fuc(a1-3)]GlcNAc6S
# Method in brief: as §1
# [14] = molecular target: Gal(b1-4)GlcNAc(b1-3)GalNAc
# Method in brief: as §1
# [15] = molecular target: Man(a1-2)Man(a1-3)[Man(a1-2)Man(a1-6)]Man(a1-6)[Man(a1-3)[Man(a1-6)]Man(a1-6)]Man(b1-4)GlcNAc(b1-4)GlcNAc
# Method in brief: as §1
# [16] = molecular target: Man(a1-2)Man(a1-6)[Man(a1-3)]Man(a1-6)[Man(a1-2)Man(a1-2)Man(a1-3)]Man(b1-4)GlcNAc(b1-4)GlcNAc
# Method in brief: as §1
# [17] = molecular target: Neu5Ac(a2-3)[GalNAc(b1-4)]Gal(b1-4)GlcNAc
# Method in brief: as §1
# [18] = molecular target: Neu5Gc(a2-3)Gal(b1-3)GlcNAc
# Method in brief: as §1
# [19] = molecular target: Fuc(a1-2)Gal(b1-4)[Fuc(a1-3)]GlcNAc(b1-3)Gal(b1-4)[Fuc(a1-3)]GlcNAc(b1-3)Gal(b1-4)[Fuc(a1-3)]GlcNAc
# Method in brief: as §1
# [20] = molecular target: Fuc(a1-3)[Gal(b1-4)]GlcNAc
# Method in brief: as §1
# Gal(a1-2)Gal = molecular target: Gal(a1-2)Gal
# Method in brief: as §1
# Gal(a1-3)Gal(b1-3)GlcNAc = molecular target: Gal(a1-3)Gal(b1-3)GlcNAc
# Method in brief: as §1
# Gal(a1-3)Gal(b1-4)Glc = molecular target: Gal(a1-3)Gal(b1-4)Glc
# Method in brief: as §1
# [21] = molecular target: Gal(b1-3)[Neu5Ac(a2-6)]GalNAc
# Method in brief: as §1
# [22] = molecular target: GlcNAc(b1-3)Gal(b1-3)GalNAc
# Method in brief: as §1
# [23] = molecular target: GlcNAc(b1-6)Gal(b1-4)GlcNAc
# Method in brief: as §1
# Kdn(a2-3)Gal(b1-4)GlcNAc = molecular target: Kdn(a2-3)Gal(b1-4)GlcNAc
# Method in brief: as §1
# [24] = molecular target: Man(a1-2)Man(a1-3)[Man(a1-2)Man(a1-6)]Man(a1-6)[Man(a1-2)Man(a1-2)Man(a1-3)]Man(b1-4)GlcNAc(b1-4)GlcNAc
# Method in brief: as §1
# [25] = molecular target: Neu5Ac(a2-3)Gal(b1-4)[Fuc(a1-3)]GlcNAc(b1-3)Gal
# Method in brief: as §1
# [26] = molecular target: Neu5Ac(a2-8)Neu5Ac(a2-3)[GalNAc(b1-4)]Gal(b1-4)Glc
# Method in brief: as §1
# [27] = molecular target: Neu5Ac(a2-8)Neu5Ac(a2-8)Neu5Ac(a2-3)[GalNAc(b1-4)]Gal(b1-4)Glc
# Method in brief: as §1
binder,measurement,setting,value
B1,glycan array binding signal (z-score),[1],-0.162
same,glycan array binding signal (z-score),[2],-0.146
same,glycan array binding signal (z-score),[3],-0.159
same,glycan array binding signal (z-score),[4],-0.187
same,glycan array binding signal (z-score),Fuc(b1-3)GlcNAc,-0.163
same,glycan array binding signal (z-score),Gal(a1-3)Gal,-0.177
same,glycan array binding signal (z-score),Gal(b1-3)Gal,-0.192
same,glycan array binding signal (z-score),[5],-0.195
same,glycan array binding signal (z-score),Gal(b1-4)Glc,-0.152
same,glycan array binding signal (z-score),Gal(b1-4)Glc6S,-0.165
same,glycan array binding signal (z-score),GlcA(b1-3)Gal,-0.179
same,glycan array binding signal (z-score),[6],-0.196
same,glycan array binding signal (z-score),[7],-0.156
same,glycan array binding signal (z-score),[8],-0.187
same,glycan array binding signal (z-score),GlcNAc(b1-6)GalNAc,-0.175
same,glycan array binding signal (z-score),[9],3.76
same,glycan array binding signal (z-score),Man(a1-3)[Man(a1-6)]Man,7.87
same,glycan array binding signal (z-score),[10],7.04
same,glycan array binding signal (z-score),[11],6.62
same,glycan array binding signal (z-score),[12],-0.169
same,glycan array binding signal (z-score),[13],-0.195
B2,glycan array binding signal (z-score),[1],0.049
same,glycan array binding signal (z-score),Gal(a1-3)Gal,-0.252
same,glycan array binding signal (z-score),[14],5.13
same,glycan array binding signal (z-score),[15],4.33
same,glycan array binding signal (z-score),[16],4.93
same,glycan array binding signal (z-score),[17],-0.217
same,glycan array binding signal (z-score),[18],-0.177
B3,glycan array binding signal (z-score),[1],-0.222
same,glycan array binding signal (z-score),[19],1.97
same,glycan array binding signal (z-score),[20],-0.335
same,glycan array binding signal (z-score),Gal(a1-2)Gal,-0.046
same,glycan array binding signal (z-score),Gal(a1-3)Gal(b1-3)GlcNAc,-0.064
same,glycan array binding signal (z-score),Gal(a1-3)Gal(b1-4)Glc,1.66
same,glycan array binding signal (z-score),[21],-0.279
same,glycan array binding signal (z-score),[22],-0.229
same,glycan array binding signal (z-score),[7],3.79
same,glycan array binding signal (z-score),[23],-0.071
same,glycan array binding signal (z-score),Kdn(a2-3)Gal(b1-4)GlcNAc,1.75
same,glycan array binding signal (z-score),[24],0.357
same,glycan array binding signal (z-score),[10],-0.154
same,glycan array binding signal (z-score),[12],-0.395
same,glycan array binding signal (z-score),[25],-0.262
same,glycan array binding signal (z-score),[26],0.013
same,glycan array binding signal (z-score),[27],-0.243
